The campaign covered roughly 420,000 compounds. About 64,000 (15%) were called active. Another 27% or so got no clear call; they are omitted. The call rests on the fitted dose curve; in most records, active means well fitted inhibition curve with a large enough effect; inconclusive means small, poorly fitted or top-dose-only effect; inactive means flat fitted curve, though single readings scatter. These entries were drawn from the full list. A call without a number means that no potency is given here.
Experiment: qHTS for Inhibitors of human tyrosyl-DNA phosphodiesterase 1 (TDP1): qHTS in cells in absence of CPT; further: nearly all actives have a fitted effect of over 55% in size
Details: DT40 Tdp1-/- hTDP1 cells, no CPT, ATP luminescence, 48 h; activity change, negative = growth inhibition: at 46.2 µM (top of the series)
How it was run: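 DT40 Tdp1-/-;hTDP1 cells, no CPT (DMSO vehicle only), 400 cells/well; compounds pin-transferred; ≥48 hr, 37 °C; CellTiter-Glo 30 min RT dark, luminescence read.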
For `CCO/C([O-])=N/c1c[n+](N2CCOCC2)no1`, the Potency was “inactive”.
With `COc1cc(C(O)c2nc3ccccc3n2C)cc(OC)c1OC` (configuration not stated) the Potency was 18.4 µM (active).
With `Cc1cc(OC(=O)c2ccccc2)c([N+](=O)[O-])c(=O)[nH]1` the Potency was “inactive”.
For `O=C(COC(=O)c1cccs1)NCc1cccs1`, the Potency was “inactive”.
With `COc1ccc(C2C(=O)N(C3CCCCC3)CC(=O)N2Cc2ccccc2Cl)cc1OC` (configuration not stated) the Potency was “inactive”.
In the case of `CN(C(=O)COC(=O)c1ccc(Br)o1)c1c(N)n(Cc2ccccc2)c(=O)[nH]c1=O`, the Potency was “inactive”.
In the case of `O=C(CCSCCc1ccccn1)Nc1nccs1`, the Potency was “inactive”.
For `CC(=O)Nc1ccc(S(=O)(=O)NC(C)C(=O)OCCOc2ccc(F)cc2)cc1` (configuration not stated), the Potency was “inactive”.
In the case of `COc1ccc(-c2nc3c4ccccc4n(CC(=O)Nc4ccc(C(C)=O)cc4)c(=O)n3n2)cc1`, the Potency was “inactive”.
For `CS(=O)(=O)N1CCC(C(=O)N2CCN(c3ccccc3)CC2)CC1`, the Potency was “inactive”.
For `COc1cc(F)ccc1-c1cc(C(=O)NCC2CCCCC2)[nH]n1`, the Potency was “inactive”.
In the case of `CSc1nnc(NC(=O)c2nc(S(=O)(=O)Cc3ccc(C)cc3)ncc2Cl)s1`, the Potency was 4.11 µM (active).
In the case of `CC(NC(=O)CN1CCN(Cc2ccc(Cl)cc2)C1=O)c1ccc2c(c1)OCCO2` (configuration not stated), the Potency was “inactive”.
In the case of `N=C1c2ccccc2-c2ccccc21`, the Potency was “inactive”.
For `COc1ccc(S(=O)(=O)N2CCC(C(=O)NCc3ccco3)CC2)cc1C`, the Potency was “inactive”.
For `Cc1ccc(-n2nc(CO)c(C(=O)NCCc3ccccc3)n2)cc1`, the Potency was “inactive”.
With `O=C(Nc1cccc(-c2nc3ccccc3[nH]2)c1)c1ccc(C(=O)Nc2cccc(-c3nc4ccccc4[nH]3)c2)cc1` the Potency was 18.4 µM (active).
For `Oc1ccccc1-c1nc2ccc(Cl)cn2c1Nc1ccc2c(c1)OCCO2`, the Potency was 23.1 µM (active).
With `CCc1ccc(NC(=O)C(C)OC(=O)/C=C/c2cccc([N+](=O)[O-])c2)cc1` (configuration not stated) the Potency was “inactive”.
In the case of `COc1ccc(C(=O)N/N=C(\C)CC(=O)Nc2ccc(Cl)cn2)cc1`, the Potency was “inactive”.
In the case of `CCS(=O)(=O)Nc1ccc(C2=NN(S(=O)(=O)c3ccc(F)cc3)C(c3ccco3)C2)cc1` (configuration not stated), the Potency was “inactive”.
In the case of `Cc1ccnc(NC(=O)CCC(=O)N(CC(=O)NCCc2ccccc2)Cc2cccs2)c1`, the Potency was “inactive”.
In the case of `COc1ccc(C2=CC(c3cccc(OC)c3)n3nnnc3N2)cc1` (configuration not stated), the Potency was 29.1 µM (active).
For `CCc1nc2onc(C)c2c(=O)n1CC(=O)O`, the Potency was “inactive”.
For `CC(=O)Nc1cccc(C(=O)OCC(=O)c2ccc3c(c2)OCO3)c1`, the Potency was “inactive”.
For `C#CCN1C(=O)C(O)(CC(=O)c2cc(OC)ccc2OC)c2ccccc21` (configuration not stated), the Potency was 16.4 µM (active).
In the case of `CCOC(=O)C1=C(c2ccccc2)Nc2ncnn2C1c1ccc(Cl)cc1` (configuration not stated), the Potency was 18.4 µM (active).
For `COc1ccc(NS(=O)(=O)c2ccc(C)c(C(=O)NNC(=O)c3csc(N4CCOCC4)n3)c2)cc1`, the Potency was “inactive”.
With `Cc1noc(C)c1C(=O)NCCc1ccc(S(N)(=O)=O)cc1` the Potency was “inactive”.
For `CCCNC(=O)C1(C)CCCN(C(=O)c2cccc(OC(C)=O)c2C)C1` (configuration not stated), the Potency was “inactive”.
For `CCCC(=O)N1c2ccccc2NC2=C(C(=O)CCC2)C1c1ccc(F)cc1` (configuration not stated), the Potency was “inactive”.
For `COc1ccc(CN2CCCCC2C)cc1OC` (configuration not stated), the Potency was “inactive”.
With `COC(=O)c1ccc(COC(=O)c2c(C)nn(Cc3ccccc3Cl)c2Cl)o1` the Potency was “inactive”.
For `COc1ccccc1N1CC(C(=O)NCCN2C(=O)S/C(=C\c3cccnc3)C2=O)CC1=O` (configuration not stated), the Potency was “inactive”.
With `Cc1ccc(-c2c(C)n([O-])c3c([n+]2=O)CCC3)cc1` the Potency was “inactive”.
For `C[C@H]1CN([C@@H](C)CO)C(=O)c2cc(-c3cccc(F)c3)cnc2O[C@@H]1CN(C)S(C)(=O)=O`, the Potency was “inactive”.
In the case of `Cc1ccc2nc(-c3ccc(C)c(NC(=O)Cc4ccccc4)c3)oc2c1`, the Potency was “inactive”.
In the case of `O=C(c1ccc(Br)o1)N(c1ccccn1)C1CCCCC1`, the Potency was 23.1 µM (active).
In the case of `Nc1nc2ncccn2c1-c1ccccc1`, the Potency was “inactive”.
With `Cc1cc(C)cc(NC(=O)CSc2nc(=O)n(CCN3CCOCC3)c3c2CCC3)c1` the Potency was “inactive”.
With `COC(=O)c1cccc(NC(=O)CSc2nc(C)cc(=O)[nH]2)c1` the Potency was “inactive”.
For `Cc1cc(=O)oc(C)c1C(=O)NCc1ccc(F)cc1`, the Potency was “inactive”.
With `CCN(c1ccccc1)S(=O)(=O)c1ccc(OCC(=O)N2CCCC2)cc1` the Potency was “inactive”.
For `Cc1cc2nc(-c3ccc(Cl)cc3)c(Cc3cccc(F)c3)n2c(C)c1Br`, the Potency was 23.1 µM (active).
In the case of `O=S(=O)(c1ccccc1)c1nc(-c2ccccc2)oc1NCCCN1CCOCC1`, the Potency was “inactive”.
In the case of `COc1ccc(C2CC(c3ccc(C)cc3)Nc3nc(N)nn32)cc1` (configuration not stated), the Potency was “inactive”.
In the case of `COc1ccc2[nH]c(=O)c(CNc3ccc(C)c(C)c3)cc2c1`, the Potency was 8.2 µM (active).
With `COC(=O)COc1cccc2c(=O)n(CC(=O)NCCc3ccc(OC)c(OC)c3)ccc12` the Potency was “inactive”.
In the case of `Cc1[nH][nH]c(=O)c1N=Nc1ccccc1`, the Potency was “inactive”.
For `Cc1cc2c(cc1C)N(Cc1ccccc1)C1=NCCCN12`, the Potency was 13 µM (active).
For `CCOC(=O)c1c(-c2ccc(C)cc2C)csc1NC(=O)CSc1nnnn1C`, the Potency was 20.6 µM (active).
For `C=CCNC(=O)c1cc(-c2ccccc2O)on1`, the Potency was “inactive”.
In the case of `CCOC(=O)C1=CCC(c2ccc(F)cc2)N(S(=O)(=O)c2ccc(C)cc2)C1` (configuration not stated), the Potency was 18.4 µM (active).
In the case of `Cc1nc2ccccc2n1C(=O)N1CCOCC1`, the Potency was “inactive”.
For `COc1cc(C(=O)NCc2nnc(SCC(=O)Nc3nc4ccc(C)cc4s3)o2)cc(OC)c1OC`, the Potency was 4.61 µM (active).
For `COc1cc(C(=O)Nc2ccc(OCc3cc(=O)n4cc(C)sc4n3)cc2)cc(OC)c1OC`, the Potency was “inactive”.
In the case of `CCCCC(=O)N(c1ccc(OC)cc1)C1C=CS(=O)(=O)C1` (configuration not stated), the Potency was “inactive”.
In the case of `COCCn1c(SCC(=O)Nc2cc(OC)ccc2OC)nc2c(c1=O)SC(C)C2` (configuration not stated), the Potency was 13 µM (active).
For `Cc1cc(=O)cc(C)n1-c1ccc(Cl)c(Cl)c1`, the Potency was “inactive”.
With `Cc1nn(C)c(Cl)c1CN1CCC(n2nccc2NC(=O)C2CCCC2)CC1` the Potency was “inactive”.
For `CCCCC(CC)CNC(=O)C1CCN(S(=O)(=O)c2cccc3nsnc23)CC1` (configuration not stated), the Potency was “inactive”.
For `COc1ccc(OC)c(C(O)c2nc3ccccc3n2C)c1` (configuration not stated), the Potency was “inactive”.
With `COc1ccc(CCNC(=O)c2cc3cccc4c3n2CC(C)S4)c(OC)c1OC` (configuration not stated) the Potency was 11.6 µM (active).
With `Clc1cc(-c2ccc(/C=N/n3cnnc3)o2)ccc1Br` the Potency was “inactive”.
For `O=C(CCSc1ccccc1)NCCSc1ccccn1`, the Potency was “inactive”.
In the case of `CCCNC(=O)c1cc(C2CCCCN2C(=O)OC)on1` (configuration not stated), the Potency was “inactive”.
For `C#CCOCCOCCOCCNc1nc(N2CCN(C(=O)[C@H](C(C)C)n3cc(CCO)nn3)CC2)nc(N2CCN(C(=O)[C@H](C(C)C)n3cc(CCO)nn3)CC2)n1`, the Potency was “inactive”.
For `Cc1cc2c(cc3c(SCc4nc(-c5ccccc5)oc4C)nnc(C)n32)o1`, the Potency was 16.4 µM (active).
In the case of `CCn1c(CSc2nncn2-c2ccc(OC)cc2)nc2cc(S(=O)(=O)N(C)C)ccc21`, the Potency was “inactive”.
With `CCOC(=O)c1c(C)[nH]c(=S)c(C#N)c1-c1ccccc1` the Potency was “inactive”.
In the case of `O=C(NC(=S)NC1CCCCC1)c1ccc(Cl)cc1`, the Potency was “inactive”.
With `O=C1CCCc2nn(-c3ccccc3)nc21` the Potency was “inactive”.
With `Cc1ccc(C)c(OCCC(=O)OCC(=O)N2CCN(c3ccccc3)CC2)c1` the Potency was “inactive”.
With `O=C(Nc1cc(C(F)(F)F)ccc1Cl)c1cc2nc(-c3ccc4c(c3)OCO4)cc(C(F)(F)F)n2n1` the Potency was “inactive”.
With `Oc1[nH]c2ccccc2c1N=Nc1c(F)c(F)c(F)c(F)c1F` the Potency was 13 µM (active).
For `CCOC(=O)c1c(C)oc2nc(C)nc(N(CC(C)C)CC(C)C)c12`, the Potency was 16.4 µM (active).
With `CCOc1cc(C)ccc1OCc1nnc(SCC(=O)Nc2cccc(C(=O)O)c2)n1-c1ccccc1` the Potency was “inactive”.

From PubChem BioAssay AID686978 (National Center for Advancing Translational Sciences (NCATS), 2013)
Potency means the concentration at half of the fitted maximal effect.
